The results in this text go back to ChEMBL document CHEMBL4513216, “Probing the Open Global Health Chemical Diversity Library for Multistage-Active Starting Points for Next-Generation Antimalarials” (ACS Infect Dis, 2020).

In all, about 69,000 compounds went through this assay and about 8,600 (12%) showed an effect of 50% or more. Many of the other results were omitted from the sample, so strong results are more common in it than they were.

This test deals with Plasmodium berghei. In words: Screen against P. berghei liver stage (PbLuc), transformed with Luciferase, at 10uM. Format: functional, HepG2. The conditions noted are these: tested at 10 uM.
As for `COc1ccc(Cl)cc1NCC(=O)NCc1cccnc1OC`, the INHIBITION was found to be -12.2%. Then `Cc1cccc(-c2noc(CN3CCCCC3Cn3cncn3)n2)c1` (centres undefined), with 9.14%. Then `Brc1cccc(-c2noc(CN3CCOCC3)n2)c1`, with 43.3%; and `CC(C)COCC1CN(Cc2ccoc2)Cc2ncn(C)c21` (centres undefined), with 9.51%. Under `CNC(=O)c1n[nH]c2c1C(c1cccc3nsnc13)CC(=O)N2` (centres undefined) stands 46.9%; under `Cc1cc(C(=O)NC2CCC3(CCC(=O)N3C)CC2)no1` (centres undefined), 28.4%; under `COCCCC1CCCN(Cc2c(C)ccc3ncccc23)C1` (centres undefined), 5.41%. In the case of `COC(=O)N1CCCN(Cn2nc(C)c(Br)c2C)CC1`, the INHIBITION amounted to 13%. For the molecule `O=C(c1cscn1)N1CC[C@@H]2[C@@H]1CCN2C1CCOC1` (some centres undefined), the INHIBITION is recorded as 12.6%.

For `CN(Cc1c(F)cccc1Cl)C(=O)CN(C)C1CCc2ccccc21` (centres undefined), the INHIBITION came to 85.1%. Take `COCc1cccc(CNCc2c(C)nn(C)c2N2CCOCC2)c1`: the INHIBITION was 27.4%.

As to `CCOc1ccc(C(F)(F)F)cc1NC(=O)NCc1noc(C)n1`, the INHIBITION was -15%. Under `CS(=O)(=O)c1ccc(C(=O)N2CCCC(n3ccnc3)C2)cc1` (centres undefined) stands -9.76%; under `Cn1ccnc1C(=O)N[C@@H]1CN(CC2CCOCC2)[C@@H]2CCCO[C@@H]21`, 63.8%; under `Cc1csc(C(Cc2ccsc2)NC(=O)C2CCN(S(C)(=O)=O)CC2)n1` (centres undefined), -11.7%. Then `Cc1nc2c(s1)C(N(C)C(=O)NCCCC(C)(C)CO)CCC2` (centres undefined), with 3.67%; and `COCCCN1Cc2cccc(NC(=O)c3ccccc3Cl)c2C1`, with 50%; and `COCCn1c2c(ccc1=O)CCN(C(=O)Cc1cccs1)CC2`, with -14.2%. Under `Cc1cc(C)c(S(=O)(=O)Nc2cccc3c2OCCO3)cc1C(=O)O` stands 50%; under `CC(C)N(CCO)C(=O)C1CCC(=O)N(CCc2cccc(F)c2)C1` (centres undefined), 56.6%.

As for `Cc1nccn1CCC(=O)N1CCCN(CCCc2ccccc2)CC1`, the INHIBITION is reported as 51.5%. `COc1ccccc1COCC(O)CN1CCC(c2ccn[nH]2)CC1` (centres undefined): the INHIBITION is recorded as 46.2%. Under `N#Cc1ccc(OCC(O)CN2CCN(c3nccs3)CC2)cc1` (centres undefined) stands 87.6%.

Regarding `COc1ccc(-c2ccc(C(=O)N3CCOCC3CC(=O)O)o2)cc1` (centres undefined), the INHIBITION turned out to be 1.71%. Under `CC(C)n1nc(CN2CCCC2=O)c2c1CN(C(=O)c1ccco1)C2` stands 39.5%; under `Cc1nc(N2CCN(C(=O)NCc3cscn3)CC2)sc1C`, 43.9%. Then `CN(C)C(=O)[C@H]1C[C@H]2CN(c3ncccn3)C[C@@H]1O2`, with -5.63%; and `Cn1ccc(CN2CCC(Oc3ccccc3)CC2)cc1=O`, with 25.6%; and `Cc1csc(C2(NCc3ccc(OCC(F)F)cc3)CCCC2)n1`, with 14.5%. Then `COc1ccc(-n2cnnc2SCC(C)(C)O)cn1`, with 1.28%; and `CCCC(=O)N(CCCN1CCOCC1)c1nc2c(C)c(C)ccc2s1`, with 60.1%; and `O=C(c1ncccn1)N1C[C@@H]2CN(CC3CC3)CCO[C@@H]2C1`, with 31.9%.

Turning to `COC(=O)CC(NC(=O)c1cc(OC)c2c(c1)OCCO2)c1cccs1` (centres undefined), the INHIBITION is given as 29.4%. As for `Oc1cc(C2CCCCN2Cc2ccsc2)nc(-c2ccncc2)n1` (centres undefined), the INHIBITION is 10.9%. Then `CCNC(=O)CCC(=O)NC1(c2cccc(C(F)(F)F)c2)CCC1`, with 23.9%. Under `CN(C)c1ncc2c(O)nc(C3CCNCC3)cc2n1` stands -9.51%; under `Cc1noc(C)c1CNCC1COCc2c(-c3ccoc3)nnn2C1` (centres undefined), -16.9%; under `O=C(CN1CCN(CC(O)C2CC2)CC1)NCc1ccccc1Cl` (centres undefined), 17.6%.

For `CN(C)CCN1C(=O)CCC12CCCN(C(=O)C1CC=CC1)CC2` (centres undefined), the INHIBITION turned out to be -38.1%. As for `CNc1cc(CCNC(=O)CC(C)C)nc(-c2ccccn2)n1`, the INHIBITION is given as -27.4%. `O=C(COc1ccccc1NCc1ccoc1)N1CCOCC1`: the INHIBITION stood at -5.22%. Then `CCN1CCOC(CNCc2ccccn2)C1` (centres undefined), with 33%; and `Cc1ccccc1S(=O)(=O)NC(=O)C1(c2ccccc2)CCC1`, with 35.2%; and `CC(C)N1CCC(NCc2cccnc2N(C)Cc2ccccc2)CC1`, with 37.8%. In the case of `CN1C[C@H](COCC2CC2)[C@H]2CCN(Cc3ccco3)CC[C@H]2C1=O`, the INHIBITION came to 33.4%. Then `CCS(=O)(=O)c1ncc(CN2CCSCC2)n1CCc1ccccc1`, with 58.9%; and `O=C(c1cccs1)N1CCOCC2(C1)CN(c1cccnc1)C(=O)CO2` (centres undefined), with 0.618%. Then `CC(=O)N1CCC(c2cc(C(F)(F)F)n3ccnc3n2)CC1`, with -22.6%. Then `CCc1nc(Cn2nc(COC)oc2=O)cs1`, with 49.9%.

For `Cn1nc(C(=O)N2CCOCC2)cc1C(=O)Nc1cc(Cl)cc(Cl)c1`, the INHIBITION was 45.9%. Then `N#Cc1ccc(F)c(CN(CC(=O)N2CCCC2)CC2CCCO2)c1` (centres undefined), with -13.5%. Then `CCc1cnc(N2C[C@H]3CN(Cc4csc(C)n4)C(=O)[C@H]3C2)nc1`, with 18.5%.

On to `Cc1nc(CN2CCCC(N(C)Cc3cnn(C)c3)C2)no1` (centres undefined), for which the INHIBITION came out at 5.48%. Then `O=C(CN1CCC(c2nnc(C(F)(F)F)o2)CC1)NCc1ccccc1`, with -3.48%. Turning to `CC(C)c1noc(CN(Cc2ccccc2F)C2CC2)n1`, the INHIBITION was found to be 16.8%. Under `Cc1nn(CN(Cc2ccsc2)C2CC2)c(=O)c2noc(C)c12` stands 63.8%. Under `Cc1nn(CC(=O)N2CCN(Cc3cn(C)nc3C)CC2)cc1Br` stands 51%; under `CSc1cccc(CN2CCC(CCC(=O)NC3CC3)CC2)c1`, 35.4%; under `COc1nc2c(cc1C(=O)NCc1noc(-c3ccco3)n1)CCC2`, 55%. Regarding `COCCCn1ccc(NCc2ccc(NC(C)=O)cc2)n1`, the INHIBITION was 19.7%.

On to `Cc1nc(-c2ccccc2)n(CC(=O)NC2CCCC2)n1`, for which the INHIBITION was 7.27%. Turning to `Cn1cccc1C(=O)N1CCc2ncnc(C3CC3)c2CC1`, the INHIBITION stood at 35.8%. With `CC1c2ncc(COCC3CCOCC3)n2CCN1C(=O)c1ccco1` (centres undefined), the INHIBITION worked out at 47.2%. For `O=C(Nc1nnn[nH]1)c1cc(-c2ccc(Br)s2)n[nH]1`, the INHIBITION is 11.3%. Under `COc1ccccc1OC1CN(C(=O)c2c(C)nc3ccc(C)cn23)C1` stands 86.8%; under `CCCNC(=O)N1CCC(c2nnc(Cn3cccn3)n2C2CC2)CC1`, -50.7%; under `Cc1nc(CN2C[C@@H]3CN(C(=O)[C@H]4CCCO4)C[C@@H]3C2=O)cs1`, 19.4%. Then `CN(C)C(=O)N1CC2(CCN(S(C)(=O)=O)CC2)c2ccccc21`, with -43.1%; and `c1ccc(Cn2ccnc2CN2CCCC2c2noc(C3CC3)n2)cc1` (centres undefined), with 18.6%. Then `CCC(c1ccccc1)c1nn2c(CN(CC)CC)nnc2s1` (centres undefined), with 23.1%.

In the case of `CC(C)S(=O)(=O)C(C)C(=O)NCc1ccccc1OCc1ccccc1` (centres undefined), the INHIBITION was 42.5%. For `CC1CCN(C(CNC(=O)CCn2cccn2)c2cccs2)CC1` (centres undefined), the INHIBITION is given as 40.7%.

Take `CCC(NC(=O)NCc1cccc(N(C)C)n1)c1ccccc1OC` (centres undefined): the INHIBITION turned out to be 6.83%. Then `CCn1nc(C)c(C(C)Nc2cc(C3CCNCC3)nc(C)n2)c1C` (centres undefined), with -46.8%; and `Cn1cc(N2CC3(COCCN(Cc4nccs4)C3)OCC2=O)cn1` (centres undefined), with 56.7%; and `O=C1NCCCC12CCN(c1nc3c(c(C(F)(F)F)n1)CCCC3)C2` (centres undefined), with 80.7%. Under `COc1cc(CNC(=O)Nc2nncs2)ccc1O` stands -73.6%; under `COCC(=O)N1CCCCC1c1nc(C)c2c(n1)N(CC1CC1)C(=O)C2` (centres undefined), 23%. Then `Cc1nn(C)c2c(=O)n(C(C)C)c(NCCc3ccccc3)nc12`, with 87.2%; and `Cc1ccoc1C(=O)N1Cc2c(Cn3ccnc3)nn(C)c2C1`, with 39.2%; and `Cc1nc(-c2ccco2)ccc1C(=O)NCCN1CCN(C)CC1`, with 23.5%.

Regarding `Cc1nn(C)c(C)c1OCC(=O)NCc1cccc(C(=O)O)c1`, the INHIBITION is recorded as 38.6%. As for `CS(=O)(=O)NC1CCCN(C(=O)NCc2cccnc2)C1` (centres undefined), the INHIBITION is reported as -6.62%. Under `CN1CCN(C(=O)[C@H]2CC[C@@H]3[C@@H](CCN3Cc3ccsc3)O2)CC1` stands 52%; under `N#Cc1cn[nH]c1NCc1cc(Br)ccc1O`, 27.5%; under `COc1ccc2c(c1)OC1(CCN(Cc3ccc(F)cc3)CC1)CC2=O`, 51.6%. Consider `CCOc1ccccc1OC1CCN(C(=O)c2cnns2)CC1`, for which the INHIBITION came out at 44.1%. Then `Cc1ccc2nc(C)c(C)c(C(=O)N3CCC4(CCO4)CC3)c2c1`, with 33.3%; and `O=C(Cc1ccsc1)N1CCc2ncc(Cn3cccn3)n2CC1`, with 42.7%. Take `CCc1cccc(N2CCC(NC(=O)C3CCOCC3)CC2)c1`: the INHIBITION was determined as 21.5%.

Take `O=C1COC2(COCCN(c3ccccn3)C2)CN1c1cccc(F)c1` (centres undefined): the INHIBITION is 31.2%.

As to `CC(C)(C)SCC(=O)NC(C)(C(N)=O)c1cccc(Cl)c1` (centres undefined), the INHIBITION turned out to be -19.5%. As to `Cc1cc(CN2C[C@H](OCC3CCOCC3)[C@H]3COC[C@H]32)oc1C`, the INHIBITION came to 44.4%. Under `O=C(N1CCCCC1)N1CCN(CC(O)c2ccccc2)CC1` (centres undefined) stands 56.4%; under `Cc1ccc(NC2CCN(C(=O)c3cccnc3N(C)C)CC2)nn1`, 21.6%; under `O=c1c2cccc(F)c2ncn1CCN1CCNCC1`, -74%. Under `CCN(Cc1cnn(C)c1)C[C@H]1CC[C@@H](Cc2cccc(CN)c2)O1` stands 15.1%.

For the molecule `CN(Cc1ccncc1)C(=O)NCc1nnc2n1CCCCC2`, the INHIBITION was determined as -4.94%.

In the case of `Cc1cnn(CC2CN(CC(=O)NCc3ccco3)CCO2)c1` (centres undefined), the INHIBITION is listed as 11.2%. Under `O=c1[nH]c2nc(N3CCCCCC3)ncc2c(=O)n1-c1cccc(F)c1` stands 21.7%. Then `O=C(NCc1ccc(Br)c(F)c1)Nc1cn[nH]c1`, with 4.97%; and `CN(Cc1ccco1)[C@@H]1CN(Cc2cnn(C)c2)[C@@H]2CCCO[C@H]12`, with 38.1%. Then `N#Cc1ccc(CNc2cnn(CCN3CCOCC3)c2)cc1`, with 24%; and `O=C(O)CSC1CCc2ccccc2NC1=O` (centres undefined), with 18.4%.
